# PMC4336329 (PLoS ONE, 2015)
# Screen size: about 310,000 compounds; about 14,000 (4.5%) showed an effect of 50% or more. Effects have a minus sign here. This is one part of a sample in which strong results are shown more often than they occur.
# Biological target: human ether-à-go-go-related gene (hERG) potassium channel (human, UniProt Q12809)
# Test: primary screen, population patch clamp on CHO cells stably expressing hERG; higher = less effect of the substance
# 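Further: peak tail current of the secondary pulse compared with the same well before compound.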
# human ether-à-go-go-related gene (hERG) potassium channel, sequence (Q12809 whole entry, looked up): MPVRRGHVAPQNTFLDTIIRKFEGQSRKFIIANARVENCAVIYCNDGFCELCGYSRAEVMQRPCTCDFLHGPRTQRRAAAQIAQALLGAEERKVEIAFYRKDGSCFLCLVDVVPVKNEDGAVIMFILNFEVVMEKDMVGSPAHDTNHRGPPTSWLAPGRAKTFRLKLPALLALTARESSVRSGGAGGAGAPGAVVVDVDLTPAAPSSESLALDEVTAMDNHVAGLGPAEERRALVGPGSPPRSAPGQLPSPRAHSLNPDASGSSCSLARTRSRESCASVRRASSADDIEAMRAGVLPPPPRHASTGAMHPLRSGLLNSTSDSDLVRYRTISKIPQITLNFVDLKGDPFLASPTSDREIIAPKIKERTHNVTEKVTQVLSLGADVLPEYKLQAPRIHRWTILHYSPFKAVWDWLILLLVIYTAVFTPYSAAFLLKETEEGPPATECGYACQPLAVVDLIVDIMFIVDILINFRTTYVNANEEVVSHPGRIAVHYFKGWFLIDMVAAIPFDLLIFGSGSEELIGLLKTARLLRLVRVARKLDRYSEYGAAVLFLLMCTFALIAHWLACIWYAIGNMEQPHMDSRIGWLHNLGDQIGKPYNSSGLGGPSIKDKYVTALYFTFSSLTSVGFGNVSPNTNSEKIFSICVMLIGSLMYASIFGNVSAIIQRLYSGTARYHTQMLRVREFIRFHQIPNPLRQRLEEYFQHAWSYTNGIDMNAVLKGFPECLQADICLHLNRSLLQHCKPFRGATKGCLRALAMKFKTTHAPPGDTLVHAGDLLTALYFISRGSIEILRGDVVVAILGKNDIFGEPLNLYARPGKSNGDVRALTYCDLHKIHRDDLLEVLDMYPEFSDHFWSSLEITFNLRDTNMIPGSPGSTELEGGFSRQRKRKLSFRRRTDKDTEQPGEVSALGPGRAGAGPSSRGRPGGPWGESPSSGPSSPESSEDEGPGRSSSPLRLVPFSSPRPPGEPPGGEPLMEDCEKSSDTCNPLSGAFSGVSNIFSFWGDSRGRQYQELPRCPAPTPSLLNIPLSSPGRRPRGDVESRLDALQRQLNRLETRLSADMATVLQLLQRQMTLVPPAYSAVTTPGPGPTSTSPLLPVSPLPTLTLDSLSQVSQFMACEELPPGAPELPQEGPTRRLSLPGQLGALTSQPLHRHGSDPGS
row,SMILES,"hERG current change (%, negative = inhibition) at 10uM [%]"
1,COc1ccc2cc(CCNC(=O)c3ccco3)c(=O)[nH]c2c1,-2.81
2,NS(=O)(=O)c1ccc(CCNC(=S)NC2CCCC2)cc1,11.2
3,O=C(NCCc1nc2ccccc2[nH]1)c1ccc(Br)o1,3.87
4,Cc1ccc(N(C(=O)c2cccs2)C2C=CS(=O)(=O)C2)cc1 (centres unmarked),-24.4
5,COc1cc(OC)cc(C(=O)N[C@H](C(=O)NCc2ccccc2)C(C)C)c1,7.08
6,Fc1cccc(CSc2nnc3ccc(-c4ccncc4)nn23)c1,-60.4
7,Cc1ccc(-n2nc(C)c3c(C)c(CCC(=O)NCCCOC(C)C)c(C)nc32)cc1,-53.1
8,CCCN1CCC(NC(=O)c2cccc(Oc3ccccc3)c2)CC1,-51.9
9,COc1ccccc1N1CCN(C(=O)CCCN2C(=O)c3cccc4cccc(c34)C2=O)CC1.Cl,-70.9
10,COc1cc2c(C)nc(C)c(C#N)c2cc1OC.Cl,-5.92
11,Cc1ccc(NC(=O)CNC(=O)c2ccc3c(c2)OCO3)nc1,1.63
12,CCn1cc(C(=O)NCC2CCCO2)c(=O)c2cc(S(=O)(=O)N(C)C3CCCCC3)ccc21 (centres unmarked),-31.6
13,CCn1c(SCc2ccccc2)nnc1C1CCCCC1,-11.2
14,CS(=O)(=O)N1CCN(c2ccccc2NC(=O)Cc2ccc(Cl)cc2)CC1,-38.4
15,Cc1ccc(CNCc2ccccc2Cl)cc1.Cl,-7.02
16,CSc1ccccc1NC(=O)Nc1ccc(Cl)cc1,-1.3
17,CN(c1ccccc1)S(=O)(=O)c1cccc(NC(=O)Cn2cnc3c2c(=O)n(C)c(=O)n3C)c1,-52.6
18,Cc1cc2oc3ccc(NCCCn4ccnc4)cc3c(=O)c2cc1C,6.32
19,CCN1CCN(CCCNC(=O)C2c3ccccc3C(=O)N(c3ccc(OC)cc3)C2c2ccc(OC)cc2)CC1 (centres unmarked),1.22
20,CN(C)c1nc(-c2ccccc2)nc(-c2ccc(Cl)cc2)c1C#N,8.49
21,Cc1cc(C)n(-c2nc3ccccc3nc2N2CCN(S(=O)(=O)c3ccc(F)c(C)c3)CC2)n1,9.54
22,Cc1c(N=Cc2c(O)n(Cc3ccc(F)cc3)c(=O)[nH]c2=O)c(=O)n(-c2ccccc2)n1C,-26
23,COC(=O)C(NNc1ccc(F)cc1)(NC(=O)c1ccccc1)C(F)(F)F (centres unmarked),-3.67
